# PINK1 expr mod – modulators of PINK1 expression. hit rate 0.2% among 410,000. PINK1 immunofluorescence, high-content cytometry, 24 h. Potency, µM (titrated, usually from 76.6 µM), without a hit: at the highest dose activation (PINK1 increase), actives largely listed as activators. AID 624263; active = well fitted activation curve with a large enough effect; inconclusive = small, poorly fitted or top-dose-only effect; cell line not stated here; also: % of control where 0% means no effect; nearly all actives have a fitted effect of over 65% in size
#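 Readout is PINK1 immunofluorescence, quantified alongside mitochondrial, cell and nuclear markers by laser-scanning microplate cytometry. Cells from a stable line were exposed to compound titrations (5 concentrations) for 24 hours, with CCCP controls.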
# SW480 rereplic – DNA re-replication induction in SW480 cells | SW480 DNA re-replication, Hoechst DNA content imaging, 48 h | Potency, µM (highest dose often 46.1 µM), for the others: at the highest dose re-replication activation, most hits filed as activators | hit rate 1.8% among 340,000; also: % of control where 0% means no effect; nearly all actives have a fitted effect of over 55% in size
#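 Quantitative HTS format with DMSO vehicle controls; 48 hr drug incubation at 37 C, then 40 min Hoechst staining and scanning imager measurement at 405 nm excitation.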
# KB-V1 MDR tox – kills drug-selected multidrug resistant KB-V1 cells | hit rate 3.4% among 400,000 | KB-V1 MDR cells viability, CellTiter-Glo, 72 h | Potency, µM (top dose mostly 46.1 µM), usual class: cytotoxic; also: % is scaled to controls: 0 for no effect and ±100 for the full control effect; nearly all actives have a fitted effect of over 60% in size
#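 KB-V1 MDR subline cells in DMEM (phenol-red free, 10% FBS) exposed to compounds in qHTS concentration series for 72 h at 37 degrees C. Viability read by CellTiter-Glo luminescence; concentration-effect curves fitted after normalization and correction.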
# ALOX12 inh – inhibitors of human 12S-lipoxygenase ALOX12; P18054; purified 12hLO, xylenol orange hydroperoxide absorbance; Potency, µM (doses to about 108 µM), inactives show at the top dose activity change, negative = inhibition, usual class: inhibitors; hit rate 1.1% among 580,000; AID 1671190; also: % is scaled to controls: 0 for no effect and ±100 for the full control effect
# Target sequence (P18054 whole entry, looked up): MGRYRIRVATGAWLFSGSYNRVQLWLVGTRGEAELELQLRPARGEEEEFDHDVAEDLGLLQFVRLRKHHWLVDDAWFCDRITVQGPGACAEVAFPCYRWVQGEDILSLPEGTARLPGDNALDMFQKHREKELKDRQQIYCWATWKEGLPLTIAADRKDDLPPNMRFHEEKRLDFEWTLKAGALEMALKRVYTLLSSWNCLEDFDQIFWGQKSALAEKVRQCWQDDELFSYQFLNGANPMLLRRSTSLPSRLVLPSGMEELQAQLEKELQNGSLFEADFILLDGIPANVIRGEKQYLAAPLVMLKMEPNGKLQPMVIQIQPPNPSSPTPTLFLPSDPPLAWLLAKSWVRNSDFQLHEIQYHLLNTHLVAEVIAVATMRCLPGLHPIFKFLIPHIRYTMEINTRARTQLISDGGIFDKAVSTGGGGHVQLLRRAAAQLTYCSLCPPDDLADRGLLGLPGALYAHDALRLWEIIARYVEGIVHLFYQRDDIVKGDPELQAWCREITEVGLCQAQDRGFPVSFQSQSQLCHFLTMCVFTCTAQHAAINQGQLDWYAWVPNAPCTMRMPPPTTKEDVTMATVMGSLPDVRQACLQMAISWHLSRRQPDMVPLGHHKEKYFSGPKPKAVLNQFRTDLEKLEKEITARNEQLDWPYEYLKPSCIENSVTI
#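 Hydroperoxide product was detected by ferrous iron/xylenol orange as the 573 to 405 nm absorbance ratio. Arachidonic acid at 40 uM (final) was turned over for 30 min at room temperature by 150 nM human 12hLO, pH 7.0 Hepes buffer, after 15 min compound preincubation.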
# MCF10A rerep – DNA re-replication induction in MCF 10a cells. hit rate 2.9% among 350,000. MCF 10A DNA re-replication, Hoechst nuclear intensity, 48 h. Potency, µM (highest dose often 46.1 µM), inactives show at the top dose activity, positive = re-replication, actives largely listed as activators; also: % of control where 0% means no effect; nearly all actives have a fitted effect of over 50% in size
# KB-3-1 tox – kills parental KB-3-1 adenocarcinoma cells. KB-3-1 viability, CellTiter-Glo ATP luminescence, 72 h. Potency, µM (series often up to 46.1 µM), usual class: cytotoxic. hit rate 1.4% among 400,000; also: % is scaled to controls: 0 for no effect and ±100 for the full control effect; nearly all actives have a fitted effect of over 60% in size
#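 Multi-concentration cytotoxicity screen in KB-3-1 cells grown in DMEM lacking phenol red with 10% FBS. After 72 h at 37 °C with compound, ATP-dependent luminescence was recorded.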
# * marks the source's active call; other numbers are inactive results; i = inactive; ? = inconclusive; . = no result given; [ ] = dose if it differs, or a comment. In the library only some 5.8% were active in any assay of this set; here they are far more common. Unless noted, calls follow the shape of the dose curve; as a rule, active = well fitted curve in the direction sought with a large enough effect; inconclusive = small, poorly fitted or top-dose-only effect, or another doubt; inactive = no such curve, though single readings can be large; an effect the other way counts as inactive or inconclusive. Potency is read from the fitted curve at half-maximal effect.
SMILES,PINK1 expr mod,SW480 rereplic,KB-V1 MDR tox,ALOX12 inh,MCF10A rerep,KB-3-1 tox
CN(CC(=O)Nc1ccc(OC(F)(F)F)cc1)C(=O)c1ccccc1SCC(=O)N1CCCC1,1.0%,-0.9%,7.31µM*,-0.5%,-7.9%,16.4µM*
CC(C)n1c(SCc2ccccc2Cl)nc2c1c(=O)[nH]c(=O)n2C,.,.,.,-11.7%,.,.
CCn1c(C)nc2cc(S(N)(=O)=O)ccc21,-1.4%,17.9%,i,0.7%,12.6µM*,i
COc1ccc(-n2c(CNc3ccc(C)cc3)nnc2SCc2ccccc2)cc1,?,-10.8%,?,?,?,i
COc1cc(NC(=O)c2noc3c2CCC3)c(OC)cc1Cl,11.2µM*,-3.4%,i,25.6%,-0.6%,i
COCCNC(=O)CC(c1ccc(Cl)cc1)c1c[nH]c2ccc([N+](=O)[O-])cc12 (stereo unspecified),.,.,.,7.08µM*,.,.
Oc1cc(O)cc(C=Cc2ccc(O)c(O)c2)c1,.,.,.,3.06µM*,.,.
O=C(COc1ccc(Cl)cc1)N1CCN(c2ccc([N+](=O)[O-])c(N3CCOCC3)c2)CC1,8.4%,-7.6%,16.4µM*,-21.0%,-1.8%,i
Cn1c(=O)c2c(ncn2CC(O)COCc2ccccc2)n(C)c1=O (stereo unspecified),.,.,.,-0.4%,.,.
COc1ccc(N(CC(=O)N2CCC(Cc3ccccc3)CC2)S(C)(=O)=O)cc1,-2.3%,5.8µM*,?,-6.8%,?,i
CC(C)(C)c1ccc(/C=C2\Oc3cc(O)ccc3C2=O)cc1,?,20.6µM*,i,-6.6%,20.6µM*,16.4µM*
O=C(Cc1ccccc1F)Nc1nc(-c2ccc(F)c(F)c2)cs1,4.9%,?,?,?,16.4µM*,?
Cc1ccc(C2SCCN2C(=O)c2cc3ccccc3oc2=O)cc1 (stereo unspecified),.,.,.,-9.7%,.,.
O=C(CN(Cc1cccs1)S(=O)(=O)c1ccc(S(=O)(=O)NC2CCCCC2)cc1)Nc1ccccc1,-0.6%,29.4%,13µM*,5.9%,?,?
CN(Cc1ccco1)C(=O)CSc1nc(-c2cccs2)nc2ccccc12,.,.,.,-16.1%,.,.
COc1ccc(NC(=O)C[C@H]2C(=O)N(c3ccccc3)C[C@@H]2Cc2ccccc2)cc1,1.8%,.,14.6µM*,-8.2%,.,i
Cc1cc(C(=O)O)ccc1NS(=O)(=O)c1ccc(S(=O)(=O)N2CCCCC2)cc1,.,.,.,34.7%,.,.
O=C(Nc1cccc(C(=O)NC2CC2)c1)c1cccc(S(=O)(=O)Nc2ccc(F)cc2)c1,.,.,.,-4.0%,.,.
CC1(C)Cc2c(sc3ncn4nc(C(=O)NCc5ccco5)nc4c23)CO1,.,.,.,4.2%,.,.
O=C(CCCCCN1C(=O)c2cccc3cccc(c23)C1=O)NCCCO,0.4%,-37.2%,i,0.0%,?,i
CN1CCCN(C(=O)Cc2c(Cl)cccc2Cl)c2nc3ccccc3nc21,-1.4%,16.4µM*,i,-14.5%,?,i
CN(C(=O)CC1C(=O)NCCN1Cc1ccoc1)C1CCOCC1 (stereo unspecified),0.5%,-20.4%,i,0.3%,-8.8%,i
Clc1ccccc1Cn1nnc2c(NCCN3CCOCC3)ncnc21,0.8%[38.3 µM],-3.4%,20.6µM*,0.0%,20.6%,i
O=C(CCCc1nc(-c2ccc(Cl)cc2)no1)NC1CCCCC1,2.8%,-1.3%,11.6µM*,18.5%,16.4%,?
CCN(CC)c1nc(Oc2ccc(C(=O)NN)cc2)nc(Oc2ccc(C(=O)NN)cc2)n1,-2.5%,1.6%,i,0.0%,1.3%,i
Cc1cc(C(=O)CSc2nnnn2C)c(C)n1-c1ccc2c(c1)OCCO2,4.0%,3.8%,20.6µM*,?,?,i
Cn1cc(C(=O)N/N=C/c2ccc3c(c2)OCO3)c2ccccc21,-1.5%,?,?,0.0%,?,8.2µM*
COCCOC1CN(C2CCN(Cc3ccc(C)o3)CC2)C12CCCCC2 (stereo unspecified),.,.,.,18.8%,.,.

# High-throughput results: PubChem BioAssay, National Center for Advancing Translational Sciences (NCATS)
